Bioassay records: PubChem, Sanford-Burnham Center for Chemical Genomics
NLRP3 yeast inh: NALP3 inhibition in yeast. Yeast reconstituted NLRP3/ASC/caspase-1, beta-gal luminescence, 24 h. inhibition, % at 10 µM. 0.39% of 330,000 active. AID 2825;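 active means inhibition of 50% or more; inactive means inhibition below 50%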;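 further: plate controls were induced DMSO wells for no effect and uninduced yeast grown without galactose for full effect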
tim10-1 inh: inhibits growth of tim10-1 mutant yeast. S. cerevisiae tim10-1 ts strain growth, BacTiter-Glo, 24 h. inhibition, % at 20 µM. 2.2% of 330,000 active. AID 463190;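 active means inhibition of at least 40%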;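 further: mutant grown at 25 °C; 0% = DMSO wells with yeast and 100% = wells holding no yeast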
TIM10 inh: TIM10 yeast growth inhibition. S. cerevisiae TIM10 strain growth, BacTiter-Glo luminescence, 24 h. inhibition, % at 10 µM. 1.4% of 330,000 active. AID 463195;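 active means inhibition of 40% or more at the single tested concentration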;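 further: wild-type TIM10 isogenic control strain grown at permissive 25 °C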
tim23-1 inh: inhibits growth of tim23-1 mutant yeast. 1.3% of 330,000 active. AID 463212. S. cerevisiae tim23-1 growth, BacTiter-Glo luminescence, 24 h. inhibition, % at 20 µM;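 active means growth inhibition of the mutant yeast at or above 50%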;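 further: temperature-sensitive mutant grown at 25 °C; plate controls were DMSO-treated mutant yeast for no effect and medium wells lacking yeast for full effect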
NALP1 inh: inhibitors of NALP1 inflammasome in yeast; AID 2071; 0.61% of 280,000 active; inhibition, % at 10 µM; S. cerevisiae NALP1/ASC/caspase-1 growth, X-gal OD620, 72 h; in the data active means inhibition mostly above about 24%, no sharp cut-off; inactive means mostly below about 32%
tim23-1 conf: confirmation of tim23-1 mutant yeast growth inhibitors | 83% of 4,400 active | shares compounds with tim23-1 inh | inhibition, % at 20 µM | S. cerevisiae tim23-1 growth, BacTiter-Glo luminescence, 24 h | AID 463218;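 active means inhibition above about 39% in either of two replicate wells at 20 µM, limit read from the data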;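 further: temperature-sensitive tim23-1 mutant grown at 25 °C; 0% = DMSO wells with yeast and 100% = medium wells without yeast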
Active calls of the source: *; nt = not tested or not shown. Shown are actives, neighbours in structure and some others; about 4% of the full set was active somewhere.

SMILES	NLRP3 yeast inh	tim10-1 inh	TIM10 inh	tim23-1 inh	NALP1 inh	tim23-1 conf
C#CCOCCOCCOCCNc1nc(N2CCN(C(=O)C([C@@H](C)CC)n3cc(C(N)COC(=O)C(F)(F)F)nn3)CC2)nc(N2CCN(C(=O)[C@H](CCC(=O)O)n3cc(C(N)CC(C)C)nn3)CC2)n1 (some centres undefined)	16.2	7.7	4.3	18.0	nt	nt
CCCCC1NC(=S)N(C2CCCCC2)C1=O (centres undefined)	-12.0	7.5	33.3	58.1*	7.1	21.7
C[C@@]12C(=O)Nc3ccc(F)cc3C(=O)N1[C@H]1c3cc(Cl)ccc3OC[C@@H]1[C@@H]2c1ccccc1	-6.7	20.3	22.9	54.2*	nt	53.5*
CCc1nc(SCC(=O)NCc2ccccc2)c2c(=O)n(C)c(=O)n(C)c2n1	13.7	0.4	-10.3	-0.1	32.5	nt
COc1ccc(N(CC(=O)NCc2cccs2)S(=O)(=O)c2c(C)n[nH]c2C)cc1	1.4	5.4	10.9	6.9	4.4	nt
COc1ccc(C2CC(O)(c3ccccc3)Oc3c(C)ccc(C)c32)cc1 (centres undefined)	16.5	21.6	20.9	52.6*	nt	54.8*
O=C(Nc1cccnc1)c1cc(S(=O)(=O)N2CCCCC2)c(Cl)cc1Cl	-5.0	3.0	0.6	3.1	-1.0	nt
Cc1[nH]n(-c2ccccc2)c(=O)c1C(c1cccc([N+](=O)[O-])c1)c1c(C)[nH]n(-c2ccccc2)c1=O	-32.8	34.3	38.3	56.4*	5.3	60.2*
CCc1nc(Nc2cccc(O)c2)c2oc3ccccc3c2n1	15.6	9.1	28.9	59.6*	8.6	46.1*
Cc1cnc(NC(=O)c2cc3c(s2)CCCC3)s1	34.9	26.5	28.3	54.8*	12.3	46.8*
CC(C)(O)C#Cc1ccc(C(=O)N2CCN(c3ccccc3)CC2)cc1	6.0	24.3	11.8	16.4	26.3	nt
CC1(C)CC(=O)C=C(c2cccs2)C1	-4.0	0.5	4.5	17.4	nt	nt
CC(=O)c1ccc(NC(=O)c2ccc(-n3cnnn3)cc2)cc1	-0.4	-25.6	-16.1	-16.5	nt	nt
Cc1[nH]c(-c2ccc(F)cc2)cc1C(=O)N1CCN(c2cccc(Cl)c2)CC1	7.4	36.2	36.2	54.1*	2.7	-5.8
CCCc1cc(C(=O)N2CCN(c3ccc(C(F)(F)F)cn3)CC2)sc1C	26.0	17.9	33.5	21.5	12.9	nt
COc1ccc(-n2c(=S)[nH]c3ccccc3c2=S)cc1	-8.8	5.5	26.4	16.5	8.0	nt
Cc1ccc2nc(NC(=O)c3ccco3)sc2c1	21.2	37.4	26.0	63.8*	18.1	38.1
Cc1cc(C)cc(N(C(C)C(=O)NC2CCCC2)S(C)(=O)=O)c1 (centres undefined)	-2.7	12.1	-10.9	88.5*	-6.1	11.0
Cc1cc(C)cc(OCc2nnc(SCC(=O)N3CCN(c4ccccc4)CC3)o2)c1	11.4	28.7	21.9	26.2	0.7	nt
CCOc1ccc(-n2ccnc2SCC(=O)Nc2cc(C)on2)cc1	15.4	14.1	1.7	10.1	-16.5	nt
CC(C)(C)C(=O)Nc1nc(-c2ccc3c(c2)OCO3)cs1	8.3	29.6	31.1	55.0*	0.2	49.9*
CCN(CC)S(=O)(=O)c1cccc(C(=O)N[C@H](C(=O)NCc2ccc(Cl)cc2)C(C)C)c1	3.6	9.2	14.6	-0.7	12.8	nt
O=C(NCc1cnn(-c2ccc(F)cc2)c1)C1CCC(=O)N(C2CC2)C1 (centres undefined)	17.9	-23.9	-0.9	-4.8	13.8	nt
CCCSc1nc2c(cnn2-c2ccc(C)cc2)c(=O)[nH]1	15.6	14.3	-12.7	9.1	25.7	nt
CCOc1ccc(/C(C)=N\NC(=O)Cc2ccccc2)cc1	21.4	7.0	12.9	19.1	7.2	nt
SMILES	NLRP3 yeast inh	tim10-1 inh	TIM10 inh	tim23-1 inh	NALP1 inh	tim23-1 conf
COc1ccc(C(CCN2CCN(c3ccccc3)CC2)c2c(O)cc(OC)cc2OC)cc1 (centres undefined)	14.0	6.3	8.7	13.9	8.3	nt
O=C(CSc1nc2sc3c(c2c(=O)n1-c1ccccc1)CCCC3)N/N=C/c1ccccc1C(=O)O	19.1	2.1	16.2	-5.6	4.3	nt
Oc1ccc(/C=C/c2ccc3cccc(O)c3n2)cc1Br	18.8	30.2	13.7	52.6*	10.0	70.7*
O=[N+]([O-])/C(C(Cl)=C(Cl)Cl)=C(\Nc1ccc(F)cc1)n1cncn1	8.4	38.3	34.9	75.3*	16.4	19.9
Cc1ccc(S(=O)(=O)NC(=O)Nc2ccc(F)cc2)cc1	5.4	7.0	15.2	7.0	25.3	nt
CCOc1cc(/C=C2\COc3ccccc3C2=O)cc(Br)c1OCC(=O)N(C)C	42.2	9.6	1.9	50.0*	15.7	56.5*
CNc1nc(N)c(C(=O)C23CC4CC(CC(C4)C2)C3)s1	23.0	37.9	23.5	51.1*	8.3	49.8*
CC(C)(C)c1ccc(S(=O)(=O)N2CCN(CC(=O)NC(=O)NC3CCCCC3)CC2)cc1	7.4	24.9	10.9	17.7	nt	nt
c1ccc(-c2cn3c4c(sc3n2)CCCC4)cc1	35.3	24.4	33.7	54.8*	nt	59.7*
Nn1cnnc1N/N=C/c1cc(Br)cc(Br)c1O	49.8	4.4	39.1	56.8*	9.3	60.1*
Cc1ccc(-c2csc(NC(=O)c3ccccc3Cl)c2C(=O)O)cc1	22.3	18.8	16.3	63.8*	-14.2	-23.9
O=C(Nc1ccc(NC(=S)NC(=O)c2ccccc2F)cc1)c1cccs1	17.1	25.5	3.6	51.3*	3.7	49.5*
O=C(N/N=C/C(Cl)=C/c1ccccc1)c1ccncc1	9.7	-14.3	8.6	2.1	1.5	nt
COc1ccc(C2N(C(=O)CN3CCCC3)CCCN2S(=O)(=O)c2ccccc2)cc1 (centres undefined)	12.4	12.3	-7.1	15.6	8.5	nt
O=C(Nc1nccs1)c1ccc(Br)s1	49.8	33.3	30.9	63.7*	15.9	52.1*
COc1cc(/C=C/c2ccc(O)cc2)cc(OC)c1	-14.4	26.2	18.6	51.3*	8.3	27.6
CCOc1ccccc1N1CCN(C(=O)CCNS(=O)(=O)c2ccccc2F)CC1	0.7	-2.4	-4.6	-11.6	nt	nt
CCn1c(N2CCN(S(=O)(=O)c3ccc(Cl)cc3)CC2)nc2ccccc21	7.0	20.5	13.0	63.4*	-1.0	43.0*
Cc1[nH]n(-c2ccccc2)c(=O)c1/C=C1/C=c2ccccc2=N1	nt	nt	nt	nt	11.0	nt
Cc1ccc(S(=O)(=O)Nc2cccc(C(=O)NCCCn3ccnc3)c2)cc1F	14.9	-5.4	-4.1	-4.2	nt	nt
Oc1c(C(c2ccccc2Cl)N2CCCC2)ccc2cccnc12 (centres undefined)	24.1	24.7	9.5	64.6*	26.5	59.4*
Fc1ccc(NC(=S)N2N=CCC2c2ccccc2)cc1 (centres undefined)	9.5	35.7	3.6	24.5	22.7	nt
O=C(NCc1ccc2c(c1)OCO2)c1c(-c2ccccc2)sc2ccccc12	-45.6	21.0	3.5	-6.9	nt	nt
CCC1CCCCN1S(=O)(=O)c1ccc(NC(=O)c2ccncc2)cc1 (centres undefined)	-5.2	32.3	24.0	79.5*	16.8	30.1
O=Cc1ccccc1OCCOc1ccccc1C=O	11.0	14.8	39.0	85.0*	21.7	77.8*
CCOCCn1ccc2c(OCC(=O)Nc3ccc(OC)c(OC)c3)cccc2c1=O	1.0	12.2	4.5	54.3*	nt	5.4
COc1cccc2sc3cc(NCc4ccc(C)o4)ccc3c(=O)c12	33.1	-17.6	22.0	67.7*	nt	65.7*
